# Assays:
# [1] = target: T1, Aspartate--tRNA(Asp/Asn) ligase (Mycobacterium tuberculosis (strain ATCC 25618 / H37Rv)) (UniProt P9WFW3); experiment: Assay for Asp RNA synthetase-1 from Mycobacterium tuberculosis; assay type: functional; design: scale not given: direction of the effect not stated beside the values; conditions: 30 µM; note: in the data most compounds retested in dose-response had high values
# T1 sequence (whole entry): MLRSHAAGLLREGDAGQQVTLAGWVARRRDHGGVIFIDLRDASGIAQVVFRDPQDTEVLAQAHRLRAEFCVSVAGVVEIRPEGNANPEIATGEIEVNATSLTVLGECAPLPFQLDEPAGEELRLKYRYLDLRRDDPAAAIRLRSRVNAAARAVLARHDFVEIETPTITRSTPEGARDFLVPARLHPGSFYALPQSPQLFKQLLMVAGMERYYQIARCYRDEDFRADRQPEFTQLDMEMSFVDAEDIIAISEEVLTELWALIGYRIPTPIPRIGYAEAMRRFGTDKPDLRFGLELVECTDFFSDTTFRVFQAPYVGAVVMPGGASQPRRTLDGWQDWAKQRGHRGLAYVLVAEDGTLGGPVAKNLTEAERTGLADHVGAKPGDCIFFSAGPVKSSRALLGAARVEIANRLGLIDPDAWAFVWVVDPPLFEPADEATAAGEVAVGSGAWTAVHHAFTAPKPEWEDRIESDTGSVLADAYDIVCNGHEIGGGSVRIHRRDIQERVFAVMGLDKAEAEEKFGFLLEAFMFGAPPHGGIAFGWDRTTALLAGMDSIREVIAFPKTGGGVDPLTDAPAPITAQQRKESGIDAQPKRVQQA
# [2] = target: Shiga toxin 2 (Escherichia coli O157:H7) (UniProt P09385+P09386); experiment: E. coli 0.157:H7 Shiga Toxin SOP - stx2 screening assay; assay type: functional; design: scale not given: direction of the effect not stated beside the values; conditions: 30 µM
SMILES,Percent Effect [1] [%],Percent Effect [2] [%]
Cc1cccc(-c2nc(CN(Cc3cccs3)CC3CCCO3)no2)c1 (centres undefined),-0.626,-5.45
NC(=O)CSCC(=O)N1CCc2cc(Cl)cc(Cl)c2C1,12.7,-44.7
O=c1cc2c(nn1CN1CCOCC1)CCC2,2.64,-10.5
Cc1ccc(N2CC3(COCCN(Cc4nccs4)C3)OCC2=O)s1 (centres undefined),7.04,-13.5
O=C1NCCCCC1Sc1nnc(-c2cccnc2)n1C1CC1 (centres undefined),-3.62,7.22
Cc1ccc(CC(=O)NCCCNS(C)(=O)=O)cc1,2.46,-16.3
CN1CC(=O)N(c2ccccc2)CC12CCN(Cc1nccs1)C2 (centres undefined),4.78,-21.2
Cc1nn(C)c(C)c1C1CCCN1Cc1cccc(C(=O)N(C)C)c1 (centres undefined),-0.742,-11.2
O=C1CCC(C(=O)NCc2nncn2-c2ccccc2)CN1 (centres undefined),3.33,4.47
CN(C)CC1CN(Cc2coc(-c3ccccc3Cl)n2)CCO1 (centres undefined),-5.66,-26.4
CCCn1ncc2c(C(=O)Nc3cnn(CC)c3C)cc(C3CC3)nc21,-1.49,-0.924
CCc1nc2ccccc2c(=O)n1CC1(O)CCN(S(C)(=O)=O)CC1,4.54,-2.21
Fc1cccc(-c2nc(CN3CCOC(Cn4cccn4)C3)co2)c1 (centres undefined),2.49,24.3
CN1CCOC(CNCc2nc(-c3ccccc3)cs2)C1 (centres undefined),-7.57,-26
Cc1ccn2cc(C(=O)N3CCCC3c3c(C)nn(C)c3C)nc2c1 (centres undefined),-1.79,-1.23
CCOCC(O)CN1CCN(C(=O)c2cccnc2OC)CC1 (centres undefined),-1,12.8
O=C(NCCc1ccn(-c2ccccc2)n1)N1CCC1,1.53,-11.7
Cc1[nH]ccc1C(=O)N1CCC(c2nnc(Cn3cccn3)n2C)CC1,-2.14,-9.29
CC(C)c1nnc2n1CCN(CC(=O)N1CCc3ccccc3C1)C2,-3.72,-17
Cc1n[nH]c(C)c1NC(=O)CN1CCc2c(nc(C3CC3)n2C)C1,4.55,-6.27
Cc1ccc(C(=O)Nc2cn[nH]c2)cc1C,-2.79,16.5
CCc1cc(NC2CCN(S(C)(=O)=O)CC2)n2nc(C)c(C)c2n1,1.78,-16
CN(C)C(=O)[C@@H]1CCO[C@@H]2CCN(Cc3ccccc3)C[C@@H]21,2.24,-27
Cn1ccnc1CN1CCCCC1Cn1cccn1 (centres undefined),2.66,11.2

SMILES,Percent Effect [1] [%],Percent Effect [2] [%]
Cc1cc(NC(=O)NCC2CCOC2)no1 (centres undefined),-7.54,-24.3
CCc1n[nH]c(C2CN(CC(=O)NCCc3ccsc3)CCO2)n1 (centres undefined),-5.2,-20.2
Cc1cccc(C2(NC(=O)CCN3C(=O)CCC3=O)CCCC2)c1,-6.14,10.2
CC1CCN(Cc2cnc(S(=O)(=O)CC3CC3)n2CC2CCCO2)CC1 (centres undefined),-2.12,-24.8
Cc1cc(N2CCCN(C(=O)Cc3csc(C)n3)CC2)ccn1,0.502,3.59
N#Cc1cc(NC(=O)C2CC=CC2)ccc1N1CCC(O)CC1,-1.55,-9.47
Cc1ccc(CN(Cc2cccnc2)C2CC(C)(C)NC(C)(C)C2)s1,3.32,13.4
O=C(CCC(=O)N1CCCC1c1cccs1)N1CCc2sccc2C1 (centres undefined),-0.31,-7.21
CN(C)C(C)(C)CNC(=O)C(C)(C)c1ccccc1F,-0.279,13.2
O=C(NCN1CCc2ccccc2C1)c1cnccn1,8.37,-18.9
CN(C)CC(=O)N1C[C@H]2CCC[C@@]2(COc2ccccn2)C1,1.75,13.5
Fc1cccc(CN2CCC(c3n[nH]c4ncccc34)CC2)c1F,-3.17,-6.18
Cc1ccoc1-c1nnc(CNCC2CCCN2c2cccnn2)o1 (centres undefined),-2.62,5.85
O=C1COC2(CCN(Cc3cccs3)CC2)CN1c1ccccc1,-2.62,-22
O=C(c1ccno1)N1CCC2(CC1)C(=O)N(CC1CC1)c1ccccc12,-0.569,-1.25
CC1CN(C)CCN1C(=O)c1ccn(-c2cccc(Cl)c2)n1 (centres undefined),-2.06,-4.97
NC(=O)C1CCN(Cn2nc(-c3ccccc3)oc2=O)CC1,9.54,-53.5
CCc1nnsc1C(=O)NCCn1nc2ccccn2c1=O,-6.91,-19.6
CCS(=O)(=O)CC(=O)NC(c1ccc(F)cc1)C1CCCC1 (centres undefined),-3.77,-1.68
COc1cccc(CN(C)C(=O)CCC(=O)c2ccc(Cl)cc2)c1OC,-1.19,-1.09
Cc1cnn(CC(C)NCc2csc(-c3ccsc3)n2)c1 (centres undefined),-7.44,-28
Cc1ccc(-c2nc(CN3CCCC(Cn4cncn4)C3)no2)cc1 (centres undefined),1.64,-11.2
COc1cccc(C(=O)N2CCc3ncnc(C)c3CC2)c1,-1.32,-12
